Results from PubChem BioAssay (Tox21).
Records with an inconclusive call do not appear. Activity calls are given as the source filed them. Unless noted, calls follow the shape of the dose curve; as a rule, active = well fitted curve in the direction sought with a large enough effect in the repeat runs; inconclusive = weak or mixed curves; inactive = no such curve, though single readings can be large; an effect the other way counts as inactive or inconclusive.

Tests used:
[1] = qHTS assay to identify small molecule agonists of the peroxisome proliferator-activated receptor delta (PPARd) signaling pathway - cell viability counter screen (AID 743211); also: nearly all actives have a fitted effect of over 55% in size
How it was run: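 PPARd-bla HEK293H cells (3000/well) were pre-incubated 5 h at 37 C, then exposed to compound for 17 h at 37 C. After 2 h with LiveBLAzer substrate, CellTiter-Glo was added to the same wells; luminescence read after 30 min at room temperature.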

[2] = biological target: Peroxisome proliferator-activated receptor delta (Homo sapiens) (UniProt Q03181); test: qHTS assay to identify small molecule agonists of the peroxisome proliferator-activated receptor delta (PPARd) signaling pathway (AID 743212; calls by dose curve)
Peroxisome proliferator-activated receptor delta (Homo sapiens), sequence (Q03181 whole entry, looked up): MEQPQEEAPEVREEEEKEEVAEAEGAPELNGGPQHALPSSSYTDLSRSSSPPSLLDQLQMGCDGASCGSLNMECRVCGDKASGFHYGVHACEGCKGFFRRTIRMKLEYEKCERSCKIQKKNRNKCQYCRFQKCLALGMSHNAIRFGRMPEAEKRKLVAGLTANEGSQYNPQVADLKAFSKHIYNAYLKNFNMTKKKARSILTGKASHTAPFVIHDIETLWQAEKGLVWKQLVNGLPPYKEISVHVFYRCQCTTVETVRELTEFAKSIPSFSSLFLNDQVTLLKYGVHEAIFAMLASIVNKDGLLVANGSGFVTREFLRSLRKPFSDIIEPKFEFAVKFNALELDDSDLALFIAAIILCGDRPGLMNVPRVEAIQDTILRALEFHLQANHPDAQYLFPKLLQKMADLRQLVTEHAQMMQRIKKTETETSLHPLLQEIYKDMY
How it was run: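 Read-out: beta-lactamase FRET fluorescence after 2 h room-temperature incubation with LiveBLAzer B/G substrate. Cells were HEK293H carrying a UAS-bla reporter for PPARd, treated at 37 C with DMSO-dissolved compounds.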

[3] = qHTS assay to identify small molecule antagonists of the peroxisome proliferator-activated receptor delta (PPARd) signaling pathway - cell viability counter screen (AID 743213); also: nearly all actives have a fitted effect of over 50% in size
How it was run: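 Luminescence from CellTiter-Glo, added after the bla read and incubated 30 min at room temperature, gives viability of HEK293H PPARd-bla cells exposed to compounds for 17 h at 37 C with 300 nM L165041.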

[4] = biological target: Peroxisome proliferator-activated receptor delta (Homo sapiens) (UniProt Q03181); test: qHTS assay to identify small molecule antagonists of the peroxisome proliferator-activated receptor delta (PPARd) signaling pathway (AID 743215; active = well fitted inhibition curve with a large enough effect in the signal ratio in the repeat runs, not every such curve was filed as active; the % refers to the signal ratio;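 also: cells stimulated with agonist L165041 at 300 nM final during compound exposure; series mostly up to about 62 µM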)
How it was run: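 Screen format: qHTS, antagonist mode. HEK293H PPARd-bla cells received compound and 300 nM L165041 (final), 17 h, 37 C. Beta-lactamase detected via FRET substrate fluorescence, 2 h, room temperature.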

[5] = biological target: Bile acid receptor (Homo sapiens) (UniProt Q96RI1); test: qHTS assay to identify small molecule antagonists of the farnesoid-X-receptor (FXR) signaling pathway (AID 743217; active = well fitted inhibition curve with a large enough effect in the signal ratio in the repeat runs, not every such curve was filed as active; the % refers to the signal ratio)
Bile acid receptor (Homo sapiens), sequence (Q96RI1 whole entry, looked up): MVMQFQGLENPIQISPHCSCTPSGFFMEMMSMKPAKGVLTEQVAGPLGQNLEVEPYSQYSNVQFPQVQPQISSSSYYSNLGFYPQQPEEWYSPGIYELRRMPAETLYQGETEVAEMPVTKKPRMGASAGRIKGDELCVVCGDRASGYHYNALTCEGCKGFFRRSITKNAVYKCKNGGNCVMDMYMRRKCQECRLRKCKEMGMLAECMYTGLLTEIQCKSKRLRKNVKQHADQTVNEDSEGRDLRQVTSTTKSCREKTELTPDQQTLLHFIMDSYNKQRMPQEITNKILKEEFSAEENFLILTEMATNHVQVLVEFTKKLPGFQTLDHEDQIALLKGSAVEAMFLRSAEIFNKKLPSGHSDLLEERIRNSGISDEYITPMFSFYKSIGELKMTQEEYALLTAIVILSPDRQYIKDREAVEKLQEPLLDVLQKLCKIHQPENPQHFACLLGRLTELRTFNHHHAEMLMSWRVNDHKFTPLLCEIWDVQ
How it was run: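 Quantitative HTS, beta-lactamase reporter format: FXR-UAS-bla HEK 293T cells co-treated 16 h at 37 °C with compounds and 50 uM final chenodeoxycholic acid, then read by B/G FRET fluorescence.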

[6] = qHTS assay to identify small molecule agonists of the farnesoid-X-receptor (FXR) signaling pathway - cell viability counter screen (AID 743218); also: nearly all actives have a fitted effect of over 45% in size
How it was run: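 Same-well cytotoxicity check on FXR-UAS-bla HEK 293T cells: 5 h attachment, 16 h compound at 37 C, CellTiter-Glo luminescence read at room temperature after 30 min.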

[7] = biological target: Bile acid receptor (Homo sapiens) (UniProt Q96RI1); test: qHTS assay to identify small molecule agonists of the farnesoid-X-receptor (FXR) signaling pathway (AID 743220; active = well fitted activation curve with a large enough effect in the signal ratio in the repeat runs, not every such curve was filed as active; the % refers to the signal ratio)
How it was run: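 FXR-UAS-bla HEK 293T cells carrying a UAS-driven beta-lactamase reporter were plated for 5 h at 37C/5% CO2, then exposed to DMSO-dissolved Tox21 10K compounds for 16 h at 37C. A LiveBLAzer B/G FRET substrate was loaded for 2 h at room temperature before fluorescence reading.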

[8] = qHTS assay to identify small molecule antagonists of the farnesoid-X-receptor (FXR) signaling pathway - cell viability counter screen (AID 743221; active = well fitted cell-killing curve with a large enough effect in the repeat runs, not every such curve was filed as active; also: nearly all actives have a fitted effect of over 50% in size)
How it was run: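 GeneBLAzer FXR-UAS-bla HEK 293T cells, compound plus chenodeoxycholic acid (50 uM final), 16 h at 37 C. CellTiter-Glo added to the same wells after the beta-lactamase read; luminescence read after 30 min at room temperature as viability.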

[9] = biological target: Vitamin D3 receptor (Homo sapiens) (UniProt P11473); test: qHTS assay to identify small molecule antagonists of the vitamin D receptor (VDR) signaling pathway (AID 743223; active = well fitted inhibition curve with a large enough effect in the signal ratio in the repeat runs, not every such curve was filed as active; the % refers to the signal ratio)
Vitamin D3 receptor (Homo sapiens), sequence (P11473 whole entry, looked up): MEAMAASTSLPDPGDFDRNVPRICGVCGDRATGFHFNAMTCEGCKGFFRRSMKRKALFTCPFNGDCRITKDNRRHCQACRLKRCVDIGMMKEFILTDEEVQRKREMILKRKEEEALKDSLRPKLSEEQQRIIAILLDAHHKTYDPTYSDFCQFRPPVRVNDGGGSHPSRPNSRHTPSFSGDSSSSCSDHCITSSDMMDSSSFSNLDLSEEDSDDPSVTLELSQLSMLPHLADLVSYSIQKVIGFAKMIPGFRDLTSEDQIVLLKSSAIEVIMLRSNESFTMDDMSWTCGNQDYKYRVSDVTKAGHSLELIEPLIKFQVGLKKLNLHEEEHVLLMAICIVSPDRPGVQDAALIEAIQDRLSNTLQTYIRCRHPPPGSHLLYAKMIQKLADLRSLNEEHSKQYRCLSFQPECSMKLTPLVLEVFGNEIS
How it was run: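 VDR-bla cells were treated with compound plus 3 nM final 1alpha,25-dihydroxyvitamin D3 for 16 h at 37C. Beta-lactamase reporter read by B/G FRET substrate fluorescence after 2 h at room temperature. qHTS format.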

[10] = biological target: Vitamin D3 receptor (Homo sapiens) (UniProt P11473); test: qHTS assay to identify small molecule agonists of the vitamin D receptor (VDR) signaling pathway (AID 743222; calls by dose curve)
How it was run: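 Using LiveBLAzer B/G FRET detection, agonism was scored in VDR-bla cells exposed overnight (16 h, 37C) to DMSO-dissolved compounds; substrate incubation was 2 h at room temperature.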

Measured: outcome

CC(=O)CC(=O)Nc1ccc(C)cc1C
not listed: [9] | [10]
inactive: all other assays above

Cc1c(N)cccc1Cl
not listed: [10]
inactive: all other assays above

CC(=O)CCc1ccc(OC(C)=O)cc1
not listed: [9]
inactive: all other assays above

CC1(C)[C@H]2CC[C@](C)(C2)[C@H]1O
not listed: [9]
inactive: all other assays above

C=CC(=O)OCC1CCCO1 (stereo not given)
not listed: [9] | [10]
inactive: all other assays above

CC(O)CC(C)O (stereo not given)
not listed: [9]
inactive: all other assays above

C[C@H]1[C@@H](c2ccccc2)NC(=O)N1C
inactive: all assays above

CSc1cnccn1
inactive: all assays above

CN(C)C(C)(C)CO
inactive: all assays above

CC(=O)C(C)O (stereo not given)
inactive: all assays above

Cc1cccc(Cl)c1
not listed: [9] | [10]
inactive: all other assays above

CC(C)Cn1cnc2c1c(=O)n(C)c(=O)n2C
not listed: [8]
inactive: all other assays above

O=C(O)c1cc2ccccc2nc1C(=O)O
not listed: [6]
inactive: all other assays above

Cc1ccc(N)cc1S(=O)(=O)O
not listed: [6] | [9]
inactive: all other assays above

Cc1c(NC(=O)c2cccnc2)c(=O)n(-c2ccccc2)n1C
not listed: [6]
inactive: all other assays above

c1ccc2c(CC3=NCCN3)cccc2c1
inactive: [1] | [2] | [3] | [4] | [6] | [8]

Cn1nnc2c(C(N)=O)ncn2c1=O
not listed: [6] | [9]
inactive: all other assays above

CCC[C@@H]1C[C@@H](C(=O)N[C@@H]([C@H]2O[C@H](SC)[C@H](O)[C@@H](O)[C@H]2O)[C@@H](C)O)N(C)C1
inactive: [1] | [2] | [3] | [4] | [6] | [8]

CC(C)C1OCCN1CCOC(=O)NCCCCCCNC(=O)OCCN1CCOC1C(C)C (stereo not given)
inactive: [1] | [2] | [3] | [4] | [6] | [8]

C=CCCCCCCCCC(=O)OCCCC
not listed: [6] | [9]
inactive: all other assays above

COc1cc2c(cc1OC)CN(C(=O)[C@H](C)N[C@@H](CCc1ccccc1)C(=O)O)[C@H](C(=O)O)C2
inactive: [1] | [2] | [3] | [4] | [6] | [8]

CN1CCOC(c2ccccc2)c2ccccc2C1 (stereo not given)
not listed: [6] | [9] | [10]
inactive: all other assays above

COc1cc(/C=C/C(N)=O)cc(OC)c1OC
not listed: [6]
inactive: all other assays above

CCCCC1CCC(O)CC1 (stereo not given)
not listed: [6] | [9]
inactive: all other assays above

OCC1CCC(CO)CC1 (stereo not given)
not listed: [6] | [9]
inactive: all other assays above

CCC(C)C(=O)OCCc1ccccc1 (stereo not given)
not listed: [5] | [9] | [10]
inactive: all other assays above

C[C@]12CCC(=O)C=C1CC[C@H]1[C@@H]3CC[C@](O)(C(=O)CO)[C@@]3(C)C[C@H](O)[C@@]12F
not listed: [6]
inactive: all other assays above

O=C(O)CCCCCC(=O)O
not listed: [5] | [7] | [9]
inactive: all other assays above
